Screening results deposited in PubChem by The Scripps Research Institute Molecular Screening Center.
This is a sample that favours compounds with a hit; in the whole collection about 3.5% have one here.
MITF inh – human MITF inhibition, primary screen. O75030. AlphaScreen MITF homodimerization, bead proximity signal. inhibition, % at 2.6 µM. actives 0.91% (n = 650,000); in the data active means inhibition above about 50%;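 further: 0% = vehicle wells with protein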
FBW7 act – activators of human E3 ligase FBW7. Q969H0. AlphaScreen FBW7–phospho-cyclin E peptide binding, activator screen. actives 0.13% (n = 650,000). normalized activity (activation), % at 26.1 µM; in the data active means normalized activity above about 1.9%;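 further: purified mutant Fbw7 with reduced substrate affinity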
TEAD-YAP block – TEAD-YAP interaction inhibition; actives 1.4% (n = 640,000); HEK-TIYL cells, TEAD-Gal4/YAP UAS-luciferase luminescence; inhibition, % at 9.12 µM; in the data active means inhibition above about 32%;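 further: 0% = median of test compound wells and 100% = reference inhibitor wells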
GPR151 ag – human GPR151 activation; PathHunter beta-arrestin GPR151 cells, luminescence; activation, % at 11.2 µM; AID 1508602; actives 1% (n = 650,000); Q8TDV0; in the data active means activation above about 4.9%;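 further: 0% = median of compound wells and 100% = cells with positive control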
Target sequence (Q8TDV0 whole entry, looked up): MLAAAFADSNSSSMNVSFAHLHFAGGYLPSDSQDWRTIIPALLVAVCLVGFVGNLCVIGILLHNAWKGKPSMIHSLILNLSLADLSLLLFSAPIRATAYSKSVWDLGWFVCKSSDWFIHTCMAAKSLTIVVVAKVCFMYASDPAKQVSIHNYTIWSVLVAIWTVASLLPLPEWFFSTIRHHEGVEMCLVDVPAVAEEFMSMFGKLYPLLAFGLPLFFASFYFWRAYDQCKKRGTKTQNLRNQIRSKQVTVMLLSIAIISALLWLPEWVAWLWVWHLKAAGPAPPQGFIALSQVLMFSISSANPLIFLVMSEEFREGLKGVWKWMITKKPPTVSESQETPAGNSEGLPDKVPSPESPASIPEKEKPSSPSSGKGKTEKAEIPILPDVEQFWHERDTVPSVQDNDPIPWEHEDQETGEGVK
MITF inh conf – confirmation of human MITF inhibitors. shares compounds with MITF inh. AlphaScreen MITF homodimerization, biotin/His-MITF beads. inhibition, % at 2.6 µM. actives 16% (n = 4,700). AID 1259372;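 active means inhibition above a cutoff derived from the DMSO control wells, cut at about 28% in these data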;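 further: 0% = MITF dimer wells with DMSO only; inhibitors lower the bead chemiluminescence by keeping MITF from dimerizing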
AS interf DR – counter-screen: compounds optically interfering with AlphaScreen | IC50, µM | actives 6% (n = 480) | shares compounds with MITF inh | AlphaScreen optical interference counterscreen, cell-free | AID 1259373; call rule not given here
AlphaScreen intf2 – AlphaScreen optical interference, counter-screen; inhibition, % at 2.6 µM; actives 7.6% (n = 4,700); shares compounds with MITF inh; LysRS AlphaScreen counterscreen, signal interference, triplicate;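 active means inhibition above a cutoff derived from the DMSO control wells, cut at about 30% in these data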
Numbers without * were called inactive.

`O=C(NCc1cccs1)c1nc2c(nnn2Cc2ccc(F)cc2)c(=O)[nH]1` gave MITF inh 9, FBW7 act 0, TEAD-YAP block 0 and GPR151 ag 0.
`Cc1ccc(OCC(=O)c2ccc(O)cc2O)cc1` gave MITF inh 2, FBW7 act 0, TEAD-YAP block -4 and GPR151 ag -7.
`O=C(O)CCCNC(=O)c1cccc([N+](=O)[O-])c1` gave MITF inh -3, FBW7 act 0, TEAD-YAP block 12 and GPR151 ag 1.
For CCn1c2ccccc2c2cc(CN3CCN(C(=O)c4ccc(F)cc4)CC3)ccc21 the results were MITF inh 55*, FBW7 act 0, TEAD-YAP block -14, GPR151 ag 4, MITF inh conf 5 and AlphaScreen intf2 7.
`N#C/C(=C/c1ccco1)c1cccc(F)c1` gave MITF inh 68*, FBW7 act 1, TEAD-YAP block 2, GPR151 ag 1, MITF inh conf 30*, AS interf DR >6.5 and AlphaScreen intf2 17.
For O=[N+]([O-])c1ccccc1OCCOCCOc1cccc2cccnc12 the results were MITF inh 69*, FBW7 act 1, TEAD-YAP block -4, GPR151 ag 3, MITF inh conf 8 and AlphaScreen intf2 16.
COc1ccc(CCNC(=O)c2ccc3c(c2)nc(SCC(=O)NCC2CCCO2)n2c4ccccc4nc32)cc1OC (centres undefined) was read as MITF inh 5, FBW7 act 0, TEAD-YAP block 10 and GPR151 ag 1.
`CC(=O)C(/C=N/NC(=O)c1ccccn1)=C(\C)O` gave MITF inh 59*, FBW7 act -2, TEAD-YAP block 8, GPR151 ag 3, MITF inh conf 33* and AlphaScreen intf2 57*.
`Cc1ccc(C(C)C)c(OCCCCn2ccnc2)c1` gave MITF inh 20, FBW7 act 0, TEAD-YAP block -1 and GPR151 ag 1.
For CN1C(=O)N(C)C2OC(C3OC4C(O3)N(C)C(=O)N4C)OC21 (centres undefined) the results were MITF inh 55*, FBW7 act 0, TEAD-YAP block 2, GPR151 ag 0, MITF inh conf 8 and AlphaScreen intf2 11.
`COc1cc(OC)c(OC)cc1CN1CCN(Cc2ccccc2C(F)(F)F)CC1` gave MITF inh 76*, FBW7 act 0, TEAD-YAP block -8, GPR151 ag -1, MITF inh conf 4 and AlphaScreen intf2 8.
For O=[N+]([O-])c1ccccc1CN1CCN(Cc2ccccn2)CC1 the results were MITF inh 69*, FBW7 act 0, TEAD-YAP block 5, GPR151 ag 0, MITF inh conf 2 and AlphaScreen intf2 1.
`CC(=O)C1=C(C)NC(C)=C(C(C)=O)C1c1ccc(-c2ccc(F)cc2)o1` gave MITF inh 4, FBW7 act 0, TEAD-YAP block -16 and GPR151 ag 0.
For CCCNC(=O)Cn1cnc2sc(C(=O)N(C)Cc3ccccc3)c(C)c2c1=O the results were MITF inh 9, FBW7 act 1, TEAD-YAP block -1 and GPR151 ag 1.
Screening CC1CN(C(=S)c2cccc(O)c2)CC(C)O1 (centres undefined) returned MITF inh 3, FBW7 act 0, TEAD-YAP block 5 and GPR151 ag 0.
Screening NC(=O)C1CCN(Cc2ccc(Cl)cc2)CC1 returned MITF inh 9, FBW7 act 0, TEAD-YAP block -7 and GPR151 ag 1.
Cc1cccc(CN2CCN(CC3CC4C=CC3C4)CC2)c1 (centres undefined) was read as MITF inh 57*, FBW7 act 0, TEAD-YAP block -10, GPR151 ag -2, MITF inh conf 7 and AlphaScreen intf2 19.
O=C(CSc1nc2ccc(Nc3nc(N4CCOCC4)nc(N4CCOCC4)n3)cc2s1)NCC1CCCO1 (centres undefined) was read as MITF inh 1, FBW7 act 1, TEAD-YAP block 6 and GPR151 ag -1.
